The text below walks through data of PubChem BioAssay (NCI).

Molecules are shown by their SMILES. The panel holds about 83,000 compounds, 20% with a hit somewhere; the sample as a whole holds those more often.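 The endpoint reported here, percent growth, reads 100 for growth as untreated, 0 for no net growth and -100 for all cells dead.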 A number with no mark means an inactive call. Active and inactive are the calls of the source. Rule for the calls: active = growth percent below 10; inactive = the rest.

Among the test systems are NCI-H23 lung; NCI-H226 lung; NCI-H322M lung; HOP-62 NSCLC; NCI-H460 lung; HOP-92 NSCLC; NCI-H522 lung; A549/ATCC NSCLC; 786-0 renal; COLO 205 colon.
Holding throughout (experiment): NCI-60 one-dose screen, 48 h (100 = growth as untreated, 0 = no growth, -100 = all killed)
What all share (conditions): 10 µM unless noted

`CC[S][Hg][Cl]`: the growth in the assay on NCI-H23 lung is 102%; with NCI-H226 lung, 113%; with NCI-H322M lung it was 101%; in the assay with HOP-62 NSCLC it was 119%; with NCI-H460 lung, 110%; in the assay with HOP-92 NSCLC it was 113%. Also, the growth in the assay on NCI-H522 lung is -46.7% (active); with A549/ATCC NSCLC it was 98.8%; in the assay with 786-0 renal, 109%; in the assay with COLO 205 colon, 124%.
For the compound `CCc1ccccc1[C@@H]1C[C@]2(C)CCO[C@@H]2OO1`, the growth in the assay on NCI-H23 lung is 104%; in the assay with NCI-H226 lung, 102%; in the assay with NCI-H322M lung, 105%; with HOP-62 NSCLC, 98.2%; with NCI-H460 lung, 107%; with HOP-92 NSCLC, 92.7%. Besides, the growth was 104% in the assay on NCI-H522 lung, 96.8% in the assay on A549/ATCC NSCLC, 101% in the assay on 786-0 renal and 118% with COLO 205 colon.
Turning to `CCCOC(=O)N[C@H]1CCc2c(Br)c(OC)c(OC)c(OC)c2-c2ccc(SC)c(=O)cc21`, the growth with NCI-H23 lung was 26.9%; with NCI-H226 lung, 15.4%; with NCI-H322M lung it was 34.6%; in the assay on HOP-62 NSCLC, 41.1%; with NCI-H460 lung it was -18.1% (active); in the assay with HOP-92 NSCLC, -3.98% (active). For the same compound, the growth in the assay with NCI-H522 lung was 8.5% (active); with A549/ATCC NSCLC, 18.2%; with 786-0 renal, 1.42% (active); with COLO 205 colon it was -31.9% (active).
As for `CN1CC(=O)N(O)C1(C)c1cccnc1` (stereo not given), the growth in the assay with NCI-H23 lung is 104%; in the assay on NCI-H226 lung it was 94.7%; in the assay on NCI-H322M lung, 98.7%; in the assay on HOP-62 NSCLC, 95.6%; in the assay on NCI-H460 lung it was 105%; with HOP-92 NSCLC, 116%. Also, the growth with NCI-H522 lung is 95.2%; with A549/ATCC NSCLC, 101%; in the assay with 786-0 renal it was 99.5%; with COLO 205 colon, 111%.
Regarding `CCCCCCCC(=O)OCC(=O)[C@]1(O)Cc2c(O)c3c(c(O)c2[C@@H](OC2CC(N)C(O)C(C)O2)C1)C(=O)c1c(OC)cccc1C3=O` (stereo not given in full), the growth was -76.2% (active) in the assay with NCI-H23 lung; -65.9% (active) in the assay on NCI-H226 lung; -72.8% (active) in the assay with NCI-H322M lung; -63.1% (active) in the assay with HOP-62 NSCLC; -92.9% (active) with NCI-H460 lung; -73.5% (active) in the assay on HOP-92 NSCLC. In addition, the growth in the assay with NCI-H522 lung was -63.2% (active); with A549/ATCC NSCLC, -97.6% (active); with 786-0 renal, -82.9% (active); with COLO 205 colon it was -85.7% (active).
Consider `Cc1cc(N(CCCl)CCCl)ccc1C=Nc1ccc(-c2csc(Cc3ccccc3)n2)cc1`, for which the growth is 59.1% with NCI-H23 lung; 54.6% in the assay with NCI-H226 lung; 76.6% in the assay with NCI-H322M lung; 65.1% with HOP-62 NSCLC; 25.5% in the assay with NCI-H460 lung; 47.5% in the assay with HOP-92 NSCLC. Besides, the growth is 69.7% in the assay on NCI-H522 lung, 50.7% in the assay on A549/ATCC NSCLC, 50.8% with 786-0 renal and 74.1% in the assay on COLO 205 colon.
For the compound `O=C(O)C1C(C(=O)O)C2(Cl)C(Cl)=C(Cl)C1(Cl)C2(Cl)Cl.[Hg]` (stereo not given), the growth was 90.7% with NCI-H23 lung; 106% in the assay with NCI-H226 lung; 107% in the assay on NCI-H322M lung; 103% with HOP-62 NSCLC; 98.8% in the assay on NCI-H460 lung; 127% with HOP-92 NSCLC. Further, the growth in the assay on NCI-H522 lung is -50.2% (active); in the assay on A549/ATCC NSCLC, 85%; in the assay with 786-0 renal, 88%; in the assay on COLO 205 colon, 103%.
On to `CN[C@]1(c2ccccc2Cl)CCCC[C@H]1NCCCN1CCN(C)CC1`, for which the growth was 109% with NCI-H23 lung; 94.5% in the assay with NCI-H226 lung; 106% in the assay on NCI-H322M lung; 93.8% in the assay with HOP-62 NSCLC; 110% in the assay on NCI-H460 lung; 79.1% in the assay on HOP-92 NSCLC. Also, the growth was 93.9% with NCI-H522 lung, 98.5% in the assay on A549/ATCC NSCLC, 92.2% in the assay on 786-0 renal and 108% in the assay on COLO 205 colon.
As for `COc1ccc(-n2c(C)nc3cc(OC)c(OC)cc3c2=O)cc1OC`, the growth in the assay on NCI-H23 lung was 101%; with NCI-H226 lung, 99.1%; with NCI-H322M lung, 97%; with HOP-62 NSCLC, 102%; in the assay with NCI-H460 lung it was 106%; in the assay on HOP-92 NSCLC it was 103%. For the same compound, the growth is 101% in the assay with NCI-H522 lung, 98% in the assay on A549/ATCC NSCLC, 102% in the assay on 786-0 renal and 99.5% with COLO 205 colon.
With `COC(=O)[C@@H](C)C[C@H](Cc1ccccc1)NC(=O)c1csc([C@@H](C[C@H](C(C)C)N(C)C(=O)[C@@H](NC(=O)[C@H]2CCCCN2C)C2CCCCC2)OC(C)=O)n1`, the growth was 16.1% in the assay on NCI-H23 lung; 20.5% in the assay on NCI-H226 lung; 34.1% in the assay with NCI-H322M lung; -19.8% (active) with HOP-62 NSCLC; 1.05% (active) in the assay with NCI-H460 lung; -13.2% (active) with HOP-92 NSCLC. Further, the growth was -32.1% (active) with NCI-H522 lung, 11.4% with A549/ATCC NSCLC, 3.22% (active) in the assay with 786-0 renal and -75.7% (active) with COLO 205 colon.
`COc1ccc(S(=O)(=O)N(Cc2ccc3c(c2)C=CC(C)(C)O3)c2ccccc2)cc1OC`: the growth was 47.6% in the assay with NCI-H23 lung; 55.4% with NCI-H226 lung; 102% in the assay with NCI-H322M lung; 87.1% with HOP-62 NSCLC; 76.7% in the assay with NCI-H460 lung; 88.2% with HOP-92 NSCLC. The growth was 61.5% with NCI-H522 lung, 79.1% in the assay with A549/ATCC NSCLC, 87.1% with 786-0 renal and 64.7% in the assay with COLO 205 colon.
